# Records with an inconclusive call do not appear. The source made the active and inactive calls. Calls follow the shape of the dose curve; as a rule, active = well fitted inhibition curve with a large enough effect in the polarisation, with a control signal flat (not every such curve was filed as active); inconclusive = small, poorly fitted or top-dose-only effect, or effect the other way, or a change in a side signal; inactive = no such curve, though single readings can be large or run the other way; the % refers to the polarisation.
# Target: Histone-lysine N-methyltransferase 2A (Homo sapiens) (UniProt Q03164)
# Assay: Confirmation of Inhibitors Targeting the Menin-MLL Interaction in MLL Related Leukemias: Competition With Fluorescein Labeled MLL-derived Peptide
# Details: Fluorescence polarization, fluorescein-MLL peptide displacement from menin
# Potency is read from the fitted curve at half-maximal effect.
# Chain of Histone-lysine N-methyltransferase 2A (Homo sapiens) (Q03164 whole entry, looked up): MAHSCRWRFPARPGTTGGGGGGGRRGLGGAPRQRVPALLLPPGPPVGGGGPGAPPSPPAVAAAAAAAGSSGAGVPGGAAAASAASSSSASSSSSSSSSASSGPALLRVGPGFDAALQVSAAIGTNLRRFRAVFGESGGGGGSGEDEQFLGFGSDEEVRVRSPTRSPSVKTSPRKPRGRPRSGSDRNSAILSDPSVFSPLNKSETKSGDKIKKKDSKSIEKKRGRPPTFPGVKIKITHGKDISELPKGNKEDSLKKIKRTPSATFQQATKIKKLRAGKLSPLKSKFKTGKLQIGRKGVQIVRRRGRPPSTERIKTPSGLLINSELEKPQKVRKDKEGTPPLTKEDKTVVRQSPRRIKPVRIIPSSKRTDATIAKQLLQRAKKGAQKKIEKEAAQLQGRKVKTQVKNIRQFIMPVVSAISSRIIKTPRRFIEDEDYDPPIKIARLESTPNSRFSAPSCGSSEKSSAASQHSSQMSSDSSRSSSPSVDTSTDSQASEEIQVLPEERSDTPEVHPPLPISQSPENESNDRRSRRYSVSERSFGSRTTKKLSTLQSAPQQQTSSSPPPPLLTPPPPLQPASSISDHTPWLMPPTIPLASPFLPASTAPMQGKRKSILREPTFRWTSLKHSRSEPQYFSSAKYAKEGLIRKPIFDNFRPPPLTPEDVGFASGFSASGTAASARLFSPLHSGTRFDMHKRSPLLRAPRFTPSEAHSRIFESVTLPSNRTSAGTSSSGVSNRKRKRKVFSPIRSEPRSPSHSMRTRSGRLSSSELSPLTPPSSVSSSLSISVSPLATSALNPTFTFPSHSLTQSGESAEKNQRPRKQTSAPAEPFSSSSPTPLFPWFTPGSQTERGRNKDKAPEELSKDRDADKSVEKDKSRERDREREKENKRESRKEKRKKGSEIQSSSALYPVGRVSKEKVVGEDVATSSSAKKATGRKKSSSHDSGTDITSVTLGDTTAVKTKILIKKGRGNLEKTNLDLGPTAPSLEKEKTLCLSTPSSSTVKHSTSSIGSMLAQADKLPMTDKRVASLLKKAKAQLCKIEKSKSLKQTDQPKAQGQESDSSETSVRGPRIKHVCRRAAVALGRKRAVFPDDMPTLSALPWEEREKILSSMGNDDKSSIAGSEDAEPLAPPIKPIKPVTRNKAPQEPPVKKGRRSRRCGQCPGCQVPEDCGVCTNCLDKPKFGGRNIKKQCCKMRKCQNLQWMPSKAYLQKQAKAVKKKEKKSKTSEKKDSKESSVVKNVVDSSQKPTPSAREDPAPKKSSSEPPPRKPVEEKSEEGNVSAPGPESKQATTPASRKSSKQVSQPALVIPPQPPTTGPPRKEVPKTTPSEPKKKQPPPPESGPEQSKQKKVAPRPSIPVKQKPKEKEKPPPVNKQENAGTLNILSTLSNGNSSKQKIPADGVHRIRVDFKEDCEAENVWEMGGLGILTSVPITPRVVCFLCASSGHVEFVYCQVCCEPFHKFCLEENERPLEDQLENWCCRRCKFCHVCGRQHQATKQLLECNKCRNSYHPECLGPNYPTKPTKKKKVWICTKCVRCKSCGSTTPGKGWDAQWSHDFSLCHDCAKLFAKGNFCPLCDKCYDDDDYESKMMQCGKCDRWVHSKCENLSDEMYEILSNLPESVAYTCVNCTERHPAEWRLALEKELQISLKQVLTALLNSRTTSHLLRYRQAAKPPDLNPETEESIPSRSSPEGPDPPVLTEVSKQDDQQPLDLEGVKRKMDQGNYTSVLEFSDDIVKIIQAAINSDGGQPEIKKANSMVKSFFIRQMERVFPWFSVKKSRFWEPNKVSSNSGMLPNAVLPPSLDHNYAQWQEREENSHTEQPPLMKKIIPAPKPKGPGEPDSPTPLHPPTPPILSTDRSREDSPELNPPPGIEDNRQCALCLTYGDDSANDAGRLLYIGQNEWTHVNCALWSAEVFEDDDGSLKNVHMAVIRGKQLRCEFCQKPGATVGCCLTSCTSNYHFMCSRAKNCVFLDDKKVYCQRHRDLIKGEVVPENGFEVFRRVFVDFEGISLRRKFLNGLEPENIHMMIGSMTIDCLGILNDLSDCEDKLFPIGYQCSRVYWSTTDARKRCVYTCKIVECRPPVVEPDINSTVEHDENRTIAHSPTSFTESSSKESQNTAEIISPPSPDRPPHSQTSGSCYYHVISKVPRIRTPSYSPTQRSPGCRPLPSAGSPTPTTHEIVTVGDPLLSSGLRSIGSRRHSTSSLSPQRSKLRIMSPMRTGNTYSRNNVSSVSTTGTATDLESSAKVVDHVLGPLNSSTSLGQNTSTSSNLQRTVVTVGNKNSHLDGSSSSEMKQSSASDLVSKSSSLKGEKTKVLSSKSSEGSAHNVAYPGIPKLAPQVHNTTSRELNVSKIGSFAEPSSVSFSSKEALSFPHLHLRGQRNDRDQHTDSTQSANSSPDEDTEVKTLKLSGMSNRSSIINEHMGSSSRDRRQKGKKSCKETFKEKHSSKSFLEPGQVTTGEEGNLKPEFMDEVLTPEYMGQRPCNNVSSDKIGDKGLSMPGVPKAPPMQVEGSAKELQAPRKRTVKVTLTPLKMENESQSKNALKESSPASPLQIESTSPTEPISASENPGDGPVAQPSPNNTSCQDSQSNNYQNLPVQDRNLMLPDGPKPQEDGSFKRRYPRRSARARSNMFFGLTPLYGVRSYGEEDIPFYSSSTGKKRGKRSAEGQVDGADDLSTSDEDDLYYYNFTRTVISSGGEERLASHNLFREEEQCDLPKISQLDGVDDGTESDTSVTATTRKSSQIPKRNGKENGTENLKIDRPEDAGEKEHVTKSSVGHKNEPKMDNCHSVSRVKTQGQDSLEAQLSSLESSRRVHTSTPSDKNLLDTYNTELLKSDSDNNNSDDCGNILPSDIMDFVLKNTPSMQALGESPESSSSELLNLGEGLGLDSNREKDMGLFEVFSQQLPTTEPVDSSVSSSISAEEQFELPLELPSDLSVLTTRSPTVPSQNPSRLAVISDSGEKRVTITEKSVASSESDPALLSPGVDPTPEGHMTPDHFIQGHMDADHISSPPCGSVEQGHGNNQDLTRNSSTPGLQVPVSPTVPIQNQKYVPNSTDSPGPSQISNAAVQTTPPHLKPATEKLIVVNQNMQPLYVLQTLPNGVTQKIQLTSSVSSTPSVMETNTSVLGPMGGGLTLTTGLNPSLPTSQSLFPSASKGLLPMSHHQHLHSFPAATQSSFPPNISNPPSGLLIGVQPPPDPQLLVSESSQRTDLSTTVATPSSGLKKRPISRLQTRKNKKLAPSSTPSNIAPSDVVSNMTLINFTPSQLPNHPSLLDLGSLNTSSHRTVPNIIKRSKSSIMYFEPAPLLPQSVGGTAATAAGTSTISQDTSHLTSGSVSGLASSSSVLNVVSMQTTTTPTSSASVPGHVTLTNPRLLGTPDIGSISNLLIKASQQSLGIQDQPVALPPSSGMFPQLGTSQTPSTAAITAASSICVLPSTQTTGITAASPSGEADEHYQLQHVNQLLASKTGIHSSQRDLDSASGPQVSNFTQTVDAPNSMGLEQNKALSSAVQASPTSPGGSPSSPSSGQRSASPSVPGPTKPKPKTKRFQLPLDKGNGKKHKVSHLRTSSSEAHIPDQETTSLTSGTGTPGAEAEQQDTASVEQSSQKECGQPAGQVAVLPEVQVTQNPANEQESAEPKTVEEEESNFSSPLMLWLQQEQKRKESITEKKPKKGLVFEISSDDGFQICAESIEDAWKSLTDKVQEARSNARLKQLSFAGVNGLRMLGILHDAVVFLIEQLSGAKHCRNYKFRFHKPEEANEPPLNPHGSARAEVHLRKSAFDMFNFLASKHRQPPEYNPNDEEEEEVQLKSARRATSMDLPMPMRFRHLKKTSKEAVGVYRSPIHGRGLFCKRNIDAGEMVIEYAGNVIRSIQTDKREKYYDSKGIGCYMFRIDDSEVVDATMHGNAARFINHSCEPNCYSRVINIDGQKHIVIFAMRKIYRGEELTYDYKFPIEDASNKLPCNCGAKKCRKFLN
compound,measurement,value
c1cc2cc(c1)C[n+]1ccc(c3ccccc31)NCc1ccc(cc1)CNc1cc[n+](c3ccccc13)C2,Potency,126 µM (active)

# Reference: PubChem BioAssay AID2783 (National Center for Advancing Translational Sciences (NCATS), 2010)
